Counter-ions that a name gives are not always drawn.
Test system: Drosophila S2 cl14 SmoIP sensor cells
Experiment: normalized SmoIP GFP fluorescence (untreated unstimulated = 0%, untreated Hh-stimulated = 100%); higher = more Smo activation sensor fluorescence
Conditions: stimulation: Hh conditioned medium (+Hh); compound concentration: 2 uM; 24 h
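Further: flow cytometry read-out as median GFP intensity of gated cells, compounds added 30 min before Hh-conditioned or mock medium, mock-treated cells serving as unstimulated baseline.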

Compound	normalized SmoIP GFP fluorescence
CC(C)C[C@@H](C(=O)N[C@H](C(=O)OC1CCCC1)c1ccccc1)[C@H](O)C(=O)NO [CHR-2797(Tosedostat)]	108%
COc1cc(NC(=O)c2ccccn2)ccc1Cl	105%
CN(C)C(=O)c1cc2cnc(Nc3ccc(N4CCNCC4)cn3)nc2n1C1CCCC1	98.3%
COc1ccc(C[C@H](NC(=O)[C@H](C)NC(=O)CN2CCOCC2)C(=O)N[C@@H](Cc2ccccc2)C(=O)[C@@]2(C)CO2)cc1	86.4%
Cc1ccc(C(=O)NCCCCCC(=O)Nc2ccccc2N)cc1 [rg2833-rgfp109]	101%
Oc1ccc(-c2nc(-c3ccc(F)cc3)c(-c3ccncc3)[nH]2)cc1	99.3%
CCCS(=O)(=O)Nc1ccc(F)c(C(=O)c2c[nH]c3ncc(Cl)cc23)c1F	108%
Cn1cc(-c2ccc3ncc(Cc4ccc5ncccc5c4)n3n2)cn1	123%
Cc1ccc(S(=O)(=O)C=CC#N)cc1	121%
CCOc1cc2ncc(C#N)c(Nc3ccc(F)c(Cl)c3)c2cc1NC(=O)/C=C/CN(C)C [Pelitinib]	197%
CC(C)n1nc(-c2ccc3oc(N)nc3c2)c2c(N)ncnc21	73.9%
CC(=O)Nc1cccc2c1c(Sc1ccc(Cl)cc1)c(C)n2CC(=O)O	114%
CCCCc1nc2cc(/C=C/C(=O)NO)ccc2n1CCN(CC)CC	208%
COc1ccc([C@@H]2CC(=O)c3c(O)cc(O)cc3O2)cc1O [Hesperetin]	111%
C[N+]1(C)[C@@H]2C[C@@H](OC(=O)C(O)(c3cccs3)c3cccs3)C[C@H]1[C@@H]1O[C@@H]12 [Tiotropium-Bromide-hydrate]	114%
CCN1CCN(Cc2ccc(-c3cc4c(N[C@H](C)c5ccccc5)ncnc4[nH]3)cc2)CC1	97%
C[C@@H]1CN(CC(=O)Nc2ccc3c(c2)Cc2cccc(-c4cc(=O)cc(N5CCOCC5)o4)c2S3)C[C@H](C)O1	147%
O=C(CCCCCCNC(=O)c1cnc(N(c2ccccc2)c2ccccc2)nc1)NO [rocilinostat-acy-1215]	114%
CNCCCC12CCC(c3ccccc31)c1ccccc12 [Maprotiline-hydrochloride]	123%
C[C@H]1COC2=C1C(=O)C(=O)c1c2ccc2c1CCCC2(C)C [Cryptotanshinone]	115%
O=C(NOCC(O)CO)c1cc(Br)c(F)c(F)c1Nc1ccc(I)cc1F (configuration not stated)	132%
C[C@@H](NCCc1ccc(O)cc1)[C@@H](O)c1ccc(O)cc1 [Ritodrine-hydrochloride-Yutopar]	144%
CCCCCCCCc1ccc(CCC(N)(CO)CO)cc1	107%
O=c1cc(-c2ccc(O)cc2)oc2cc(O)cc(O)c12 [Apigenin]	140%

Same assay, conditions: stimulation: mock conditioned medium (-Hh); compound concentration: 2 uM; 24 h

Compound	normalized SmoIP GFP fluorescence
CC(C)c1nc(CN(C)C(=O)N[C@H](C(=O)N[C@@H](Cc2ccccc2)C[C@H](O)[C@H](Cc2ccccc2)NC(=O)OCc2cncs2)C(C)C)cs1 [Ritonavir]	-4.47%
Cc1cccc(-c2nn3c(c2-c2ccnc4ccc(C(N)=O)cc24)CCC3)n1	-15.4%
CN1CCN(S(=O)(=O)c2ccc(-c3cnc(N)c(C(=O)Nc4cccnc4)n3)cc2)CC1	1.21%
O=C(Nc1ccc(-c2ccnc(Nc3ccc(N4CCOCC4)cc3)n2)cc1)C1CCCN1 (configuration not stated)	2.12%
COc1ccc(C2CNC(=O)C2)cc1OC1CCCC1 (configuration not stated) [Rolipram]	-1.88%
NC(=O)Nc1sc(-c2ccc(F)cc2)cc1C(N)=O [tpca-1]	-3.79%
CCN(CC)C(=O)/C(C#N)=C/c1cc(O)c(O)c([N+](=O)[O-])c1 [entacapone]	-3.05%
COc1c(C)c(C(=O)c2ccc(N)c(C(=O)O)c2)n2ccccc12	-1.34%
CN1CC2c3ccccc3Oc3ccc(Cl)cc3C2C1 (configuration not stated) [Asenapine]	4.58%
COc1ccc(NS(=O)(=O)c2sc3ccc(Cl)cc3c2C)cc1N1CCNCC1	2.86%
O=C1CN2Cc3c(ccc(Cl)c3Cl)N=C2N1 [anagrelide-hydrochloride]	-2.31%
CN1C2CCC1CC(OC(=O)C(O)c1ccccc1)C2 (configuration not stated) [homatropine-bromide]	-4.81%
Cc1cn(-c2cc(NC(=O)c3ccc(C)c(Nc4nccc(-c5cccnc5)n4)c3)cc(C(F)(F)F)c2)cn1 [Nilotinib]	-4.47%
Cc1cc(-c2ccc(CC(=O)Nc3ccc(-c4cccnc4)cc3)cc2)ccn1	10.6%
CC(C)C[C@@H](C(=O)N[C@H](C(=O)OC1CCCC1)c1ccccc1)[C@H](O)C(=O)NO [CHR-2797(Tosedostat)]	3.72%
COc1cc(NC(=O)c2ccccn2)ccc1Cl	-1.74%
CN(C)C(=O)c1cc2cnc(Nc3ccc(N4CCNCC4)cn3)nc2n1C1CCCC1	-0.265%
COc1ccc(C[C@H](NC(=O)[C@H](C)NC(=O)CN2CCOCC2)C(=O)N[C@@H](Cc2ccccc2)C(=O)[C@@]2(C)CO2)cc1	15.1%
Cc1ccc(C(=O)NCCCCCC(=O)Nc2ccccc2N)cc1 [rg2833-rgfp109]	-3.05%

Compound	normalized SmoIP GFP fluorescence
Oc1ccc(-c2nc(-c3ccc(F)cc3)c(-c3ccncc3)[nH]2)cc1	-1.34%
CCCS(=O)(=O)Nc1ccc(F)c(C(=O)c2c[nH]c3ncc(Cl)cc23)c1F	-0.0496%
Cn1cc(-c2ccc3ncc(Cc4ccc5ncccc5c4)n3n2)cn1	-6.97%
Cc1ccc(S(=O)(=O)C=CC#N)cc1	2.86%
CCOc1cc2ncc(C#N)c(Nc3ccc(F)c(Cl)c3)c2cc1NC(=O)/C=C/CN(C)C [Pelitinib]	9.86%
CC(C)n1nc(-c2ccc3oc(N)nc3c2)c2c(N)ncnc21	-0.889%
CC(=O)Nc1cccc2c1c(Sc1ccc(Cl)cc1)c(C)n2CC(=O)O	-3.05%
CCCCc1nc2cc(/C=C/C(=O)NO)ccc2n1CCN(CC)CC	34.2%
COc1ccc([C@@H]2CC(=O)c3c(O)cc(O)cc3O2)cc1O [Hesperetin]	-18.9%
C[N+]1(C)[C@@H]2C[C@@H](OC(=O)C(O)(c3cccs3)c3cccs3)C[C@H]1[C@@H]1O[C@@H]12 [Tiotropium-Bromide-hydrate]	0.334%
CCN1CCN(Cc2ccc(-c3cc4c(N[C@H](C)c5ccccc5)ncnc4[nH]3)cc2)CC1	6.52%
C[C@@H]1CN(CC(=O)Nc2ccc3c(c2)Cc2cccc(-c4cc(=O)cc(N5CCOCC5)o4)c2S3)C[C@H](C)O1	5.98%
O=C(CCCCCCNC(=O)c1cnc(N(c2ccccc2)c2ccccc2)nc1)NO [rocilinostat-acy-1215]	6.2%
CNCCCC12CCC(c3ccccc31)c1ccccc12 [Maprotiline-hydrochloride]	-0.116%
C[C@H]1COC2=C1C(=O)C(=O)c1c2ccc2c1CCCC2(C)C [Cryptotanshinone]	-9.22%
O=C(NOCC(O)CO)c1cc(Br)c(F)c(F)c1Nc1ccc(I)cc1F (configuration not stated)	16.8%
C[C@@H](NCCc1ccc(O)cc1)[C@@H](O)c1ccc(O)cc1 [Ritodrine-hydrochloride-Yutopar]	-5.98%
CCCCCCCCc1ccc(CCC(N)(CO)CO)cc1	-0.0369%
O=c1cc(-c2ccc(O)cc2)oc2cc(O)cc(O)c12 [Apigenin]	-2.19%
